# According to PubChem BioAssay (EPA / NIEHS):
# Inconclusive results are not listed. More than one record can exist for a structure, and the calls need not agree. Activity calls are given as the source filed them. Rule for the calls: active = hit-call score of the fitted dose curve at least 0.9, where 1 is the maximum; inconclusive = response in the unintended direction; inactive = score below 0.9.
# Test: CCTE_Simmons_MITO_viability: CellTiter-Glo Viability Assessment for CCTE's HepG2 Seahorse XF Respirometric Screening Assay [post-hoc], Simmons Lab (AID 2284007);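 for AC50: cells exposed to chemical for 90 min before the ATP read; actives lower ATP signal relative to DMSO baseline meaning reduced viability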
# Method: CCTE_Simmons_MITO is cell-based, respirometric assay using HepG2 cells and a Seahorse XF Analyzer to measure oxygen consumption rates over four temporal phases spanning a total of 72 minutes: pre-injection (pre-treatment), basal (following test compound injection), maximal (following FCCP uncoupler injection), and inhibited (following rotenone/antimycin A injection)CCTE_Simmons_MITO_viability is one of 4 assay components measured from the CCTE_Simmons_MITO assay. It is designed to make measurements of ATP content, a form of viability reporter, as detected with bioluminescence signals by Luciferase-coupled ATP quantitation technology. Data from the assay component CCTE_Simmons_MITO_viability was analyzed at the endpoint, CCTE_Simmons_MITO_viability, in the positive analysis fitting direction relative to DMSO as the negative control and baseline of activity. Using a type of viability reporter, measures of ATP content for loss-of-signal activity can be used to understand the viability. To generalize the intended target to other relatable targets, this assay endpoint is annotated to the cell cycle intended target family, where the subfamily is cytotoxicity.
# Test chemicals were administered as a titrated series of 7 concentrations from 125 nM up to 100 uM [final] for 90 minutes prior to single endpoint detection. Three biological replicates of technical singles were run for every chemical concentration tested. Dimethylsulfoxide [DMSO] was used as the vehicle control. Dichlone [DCNQ] was used as the positive control and was administered as a titrated series of 8 concentrations from 10 nM up to 100 uM [final].
SMILES,outcome,AC50
C[C@]12CCC(=O)C[C@@H]1CC[C@@H]1[C@@H]2CC[C@]2(C)[C@@H](O)CC[C@@H]12,inactive,–
O=[N+]([O-])c1ccc(O)c([N+](=O)[O-])c1,inactive,18.1 µM (active)
O=C1C2(Cl)C3(Cl)C4(Cl)C(Cl)(Cl)C5(Cl)C3(Cl)C1(Cl)C5(Cl)C24Cl (stereo not given),–,71.6 µM (active)
CCC(C)(C)c1ccc(O)c(C(C)(C)CC)c1,inactive,–
CC(C)(C)CC(C)(C)c1ccc(O)cc1,inactive,–
C=C(C)C(=O)[O][Sn]([CH2]CCC)([CH2]CCC)[CH2]CCC,–,10.9 µM (active)
CCCCCCCCc1ccc(O)cc1,inactive,–
CC(=O)[O][Hg][c]1ccccc1,–,81.7 µM (active)
CCOP(=S)(OCC)Oc1nc(Cl)c(Cl)cc1Cl,–,23.4 µM (active)
